Assay results as given in publication PMC13494018.
Unmarked numbers belong to inactive results. No rule for the calls is given here.

Molecular target: VTCN1, Q7Z7D3
Sequence (Q7Z7D3 whole entry): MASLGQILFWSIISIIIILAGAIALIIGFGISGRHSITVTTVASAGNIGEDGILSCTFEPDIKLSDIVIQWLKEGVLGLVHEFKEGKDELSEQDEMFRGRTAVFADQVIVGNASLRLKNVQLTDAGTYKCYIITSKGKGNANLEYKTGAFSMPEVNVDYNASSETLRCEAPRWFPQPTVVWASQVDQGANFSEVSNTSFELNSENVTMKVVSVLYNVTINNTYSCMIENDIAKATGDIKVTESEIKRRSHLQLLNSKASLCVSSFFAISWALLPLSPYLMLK

| Binder | binding in a display sort |
| --- | --- |
| design_606_b60ff77f-1541-4e5f-8260-46d5e5f6b85e_2244_dldesign_0_cycle1_af2pred (protein) ENKEKVKKAKETLKKARKEAEKAVKKGVLTPEQIARIQEKLHKASELIAEAEQEKGEEGKEKAEKALELAKEVLKEVKEAE | not found |
| design_606_b60ff77f-1541-4e5f-8260-46d5e5f6b85e_2085_dldesign_0_cycle1_af2pred (protein) ERKQEAAELAERLLEKGEKGDEFTGSAYVTRAAHAIGEALGDEEVEKEIEEANKKDVKEGIKLAREKLEELRAA | not found |
| design_606_b60ff77f-1541-4e5f-8260-46d5e5f6b85e_1625_dldesign_0_cycle1_af2pred (protein) MAKEKAKKEAKKLTEEAAKKIREAALKEENPLEVAKEITEEVLKKIEEIGKKAGLSEEEIEKLKKEAKKKLAAAAHEAYQERAEEEFE | not found |
| design_606_b60ff77f-1541-4e5f-8260-46d5e5f6b85e_1772_dldesign_0_cycle1_af2pred (protein) SKKEEVKERVKEVLERAKKVAERGKKAGVDINEASEMMALAYEAKAAAEAGHIEEAEKLMKKAEEKLKKLEKRAKELEA | not found |
| design_606_b60ff77f-1541-4e5f-8260-46d5e5f6b85e_1975_dldesign_0_cycle1_af2pred (protein) AEAESQKVLDTAAELEADLILLGYKKPEIKEQALEDAKKVRRNAREAAGLILKDPEKGKKLAEETEKEGKELIKKYEEEV | not found |
| design_606_b60ff77f-1541-4e5f-8260-46d5e5f6b85e_2386_dldesign_0_cycle1_af2pred (protein) KEEEFEKLKQKAAQLILESYDALSKNIEEAKKYLKEALKAAEEAKKVDPEKGEEVLKKVEKTSKSILKSMELAKKA | not found |
| design_606_b60ff77f-1541-4e5f-8260-46d5e5f6b85e_2053_dldesign_0_cycle1_af2pred (protein) SSSLIEENKKEAKEEFNKFAIENGEKRIKEAKELLKKDPEKGKEALKKVLEEAKKLKEKNPEAGEKVEKAAEKALKEA | not found |
| design_606_b60ff77f-1541-4e5f-8260-46d5e5f6b85e_1622_dldesign_0_cycle1_af2pred (protein) NDKELSKKVHEGYELVAEYEQDPSFIKKNKEKAKEIAKKAEEAAKAAEEGAKKYPELAKALEKIAKKAKEVAKEAKKVAK | not found |
| design_606_b60ff77f-1541-4e5f-8260-46d5e5f6b85e_2039_dldesign_0_cycle1_af2pred (protein) SEEEEASKRNKELADKIREAVRNMREAYAAMQAALAAGDAAAAKAAADKALAQAKVLEELGLTSQAQSNAAKIKADLAAGLAALAA | not found |
| design_606_b60ff77f-1541-4e5f-8260-46d5e5f6b85e_1708_dldesign_0_cycle1_af2pred (protein) NEAEKKLKKVAEDAEKALSEAIKASKDDPEKQKELKEKLEQVKKLYEEGLKGTPEDMAKAAAEMRQLRSEADYVLSNAK | not found |
| design_606_b60ff77f-1541-4e5f-8260-46d5e5f6b85e_1785_dldesign_0_cycle1_af2pred (protein) MTPEERRARGEEELARLAKKIEEARKKAEEDGKKGSQDLFSLAERLENLAESAPEIAEEARALGEEARKLAEKLYS | not found |
| design_606_b60ff77f-1541-4e5f-8260-46d5e5f6b85e_2038_dldesign_0_cycle1_af2pred (protein) EAKEKAKLLKEAAKLAKEAAKAAADKEKAKKLATEAADLAIKAGDYKTNGYMESAILNAEAGNAEAAKAAAEKAAKRAEEKAKKL | not found |
| design_606_b60ff77f-1541-4e5f-8260-46d5e5f6b85e_2269_dldesign_0_cycle1_af2pred (protein) ITEDEVVEINNKGSKEGPLWKEAADYAIKALSYKIIAELVLSSENAEEDHKKALAKAEEYEAKYKEKLEKAEKAKKEK | not found |
| design_606_b60ff77f-1541-4e5f-8260-46d5e5f6b85e_2343_dldesign_0_cycle1_af2pred (protein) DAEEHAKEAEKAIKEAKAYIEEAIKTGDSEKAHEARQKLAEAEYEAKKVYELDPEKGAKLLKKVEEVKKLLKELQK | not found |
| design_606_b60ff77f-1541-4e5f-8260-46d5e5f6b85e_2122_dldesign_0_cycle1_af2pred (protein) GMEEEKERALEEIRRAREEIKKVAEELKEVDPELAKKAEKVLERAERGLEEGEKNPIAAIGMAEIVRDQLENGKKLLAEKKA | not found |
| design_606_b60ff77f-1541-4e5f-8260-46d5e5f6b85e_1676_dldesign_0_cycle1_af2pred (protein) DEAVKKAKELAKKLLEEAKKAAKKGDVETVKAIAKEAKAKAEEAEKNEGFKAAAELYSAYFRIEHMAESLA | not found |
| design_606_b60ff77f-1541-4e5f-8260-46d5e5f6b85e_1627_dldesign_0_cycle1_af2pred (protein) EEEKKKKYEELLKKAREEMEKLGKEFKKAVEKGDSKAASEAFRKAVKVAREAGEEAKKLGPEGEELEKELSQLLLEIAD | not found |
| design_606_b60ff77f-1541-4e5f-8260-46d5e5f6b85e_2092_dldesign_0_cycle1_af2pred (protein) MEEEKKKKAKELGEKLVEEVKKAAEEAKKTAETGTPEDAEKAKLDLSKKVHEALSELAEIGQKYDWEEAEKAKKEVIEIGKKAVA | not found |
| design_606_b60ff77f-1541-4e5f-8260-46d5e5f6b85e_2076_dldesign_0_cycle1_af2pred (protein) ATQAEASQAAAEASEARAELEQAAKKLKEEGKEELAKKAEEAAEEARKLLKQAQKADTDTAYKLAQEAKKKLEKELKKAKKA | not found |
